Measurements taken from PubChem BioAssay (Tox21).
Records with an inconclusive call do not appear. Values without a mark were called inactive. Active and inactive are the calls of the source. The call rests on the fitted dose curve; in most records, active means well fitted cell-killing curve with a large enough effect in the repeat runs; inconclusive means weak or mixed curves, or effect the other way; inactive means flat fitted curve, though single readings scatter.

assay: qHTS RealTime-Glo MT Cell Viability Assay in HEK293 cells - 24 hour (AID 1224886); details: RealTime-Glo luminescence; series mostly up to 76.8 µM; activity change, negative = cytotoxicity: at the top concentration; further: nearly all actives have a fitted effect of over 50% in size; on activity change, negative = cytotoxicity: top concentration of the series differs between compounds
Procedure, shortened: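 Quantitative high-throughput screen of the Tox21 10K library in HEK293: cells and RealTime-Glo reagents plated together, compound added at 5 h, luminescence monitored through 40 h at 37 C.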
On the % scale 0 is the no-effect control and ±100 the full control effect; potency means the concentration at half of the fitted maximal effect.

SMILES	activity change, negative = cytotoxicity	Potency
CCCCCCCC/C=C\CCCCCCCC(=O)OC[C@@H](O)[C@H]1OC[C@H](O)[C@H]1O	4.39%	
COc1ccc(NS(=O)(=O)c2ccc(N)cc2)nn1	1.73% [at 35.3 µM]	
CC(C)CCO	1.26%	
CCS(=O)(=O)CCn1c([N+](=O)[O-])cnc1C	2.45% [at 35.3 µM]	
O=C(O)CCNC(=O)c1ccccc1	-1.19% [at 35.3 µM]	
C=C[Si](C)(C)O[Si](C)(C)C=C	-0.825%	
Cc1ccccc1C(=O)N1CC/C(=N\OS(=O)(=O)O)c2ccc(Cl)cc21	-3.38% [at 35.3 µM]	
COc1ccc(N=Nc2cc(C)c(N=Nc3ccc(S(=O)(=O)O)cc3)cc2OC)cc1	-10.6%	
CCCCCCCC[Si](OCC)(OCC)OCC	1.37%	
CNC(=O)C(c1ccccc1)c1ccccc1	0.0773%	
CCCCCN(CCCOC)C(=O)C(CCC(=O)O)NC(=O)c1ccc(Cl)c(Cl)c1 (stereo not drawn)	0.544% [at 35.3 µM]	
CCNC(=O)/C=C/c1cccc(Br)c1	-1.51% [at 35.3 µM]	
C[C@H](CCC(=O)NCC(=O)O)[C@H]1CC[C@H]2[C@@H]3[C@H](O)C[C@@H]4C[C@H](O)CC[C@]4(C)[C@H]3C[C@H](O)[C@]12C		13.4 µM (active)
NC(Cc1c[nH]c2ccccc12)C(=O)O (stereo not drawn)	10.1% [at 35.3 µM]	
O=S(=O)(O)SSS(=O)(=O)O	0.171%	
NS(=O)(=O)c1ccc(Cl)c(S(N)(=O)=O)c1	8.78% [at 35.3 µM]	
COC(=O)CCC(=O)O	15.2%	
CC(C)COC(=O)COc1ccc(Cl)cc1Cl	1.02%	
C=C(C)[C@@H]1CC[C@@H](C)C[C@@H]1O	2.36%	

SMILES	activity change, negative = cytotoxicity	Potency
Nc1ccc(S(=O)(=O)Nc2ccccn2)cc1	-0.0665% [at 35.3 µM]	
C=CCOC(=O)c1ccc(C(=O)OCC=C)c(C(=O)OCC=C)c1	-4.75%	
O=C(O)Cc1cccc(-c2cc(CCCCCCc3ccc(O[C@H]4O[C@H](CO)[C@@H](O)[C@H](O)[C@@H]4O)c(-c4cccc(CC(=O)O)c4)c3)ccc2O[C@H]2O[C@H](CO)[C@@H](O)[C@H](O)[C@@H]2O)c1	-1.38% [at 0.29 µM]	
O=S(=O)(O)c1cc(O)ccc1O	8.03%	
CCCCC(C)C(=O)O (stereo not drawn)	-1.71%	
NS(=O)(=O)c1cc2c(cc1Cl)NC(CC1CCCC1)NS2(=O)=O (stereo not drawn)	2.83% [at 35.3 µM]	
CCCCCCCCCCCCCCCCCCN(C)C	0.073% [at 35.3 µM]	
CC(=O)OCC(=O)[C@@]1(O)[C@H](OC(C)=O)C[C@H]2[C@@H]3CCC4=CC(=O)C=C[C@]4(C)[C@@]3(F)[C@@H](O)C[C@@]21C	3.41% [at 35.3 µM]	
C=CCOCC(O)CCl (stereo not drawn)	10.4%	
CCOC(=O)CCc1ccccc1	3.37%	
Nc1cc(C(=O)O)ccc1Cl	0.676%	
c1ccccc1	-0.404%	
FC(F)(F)c1ccc(Cl)cc1Cl	8.38%	
CC(C)(C)c1ccc(C=O)cc1	1.35%	
O=C(O)c1ccccc1C(=O)OCc1ccccc1	4.19%	
COc1cc([N+](=O)[O-])ccc1N	-10.6%	
C[C@@H]1C[C@H]2[C@@H]3C[C@H](F)C4=CC(=O)C=C[C@]4(C)[C@@]3(F)[C@@H](O)C[C@]2(C)[C@@]1(O)C(=O)CO	3.44% [at 35.3 µM]	
O=S1(=O)CCCC1	14.6%	
O=c1[nH]c(=O)c2ccccc2o1	4.03% [at 35.3 µM]	
